In PubChem BioAssay (EPA / NIEHS):
“And” between values parts separate entries of the source, which are not always exact repeats. Equal entries are not always repeated. A structure can be active in one record and inactive in another. The source made the active and inactive calls. How the source made its calls: active means hit-call score of the fitted dose curve at least 0.9, where 1 is the maximum; inactive means score below 0.9.

Assay: ATG_PXRE_CIS: Attagene CIS-FACTORIAL HepG2 Assay for human Pregnane X Receptor Element (PXRE) (AID 2282957)
Conditions: HepG2 Attagene CIS-FACTORIAL PXRE reporter, mRNA; actives raise or lower the signal
Method: ATG_CIS is a cell-based, multiplexed-readout assay that uses HepG2, a human liver cell line, with measurements taken at 24 hours after chemical dosing in a 24-well plate.ATG_PXRE_CIS is one of 52 assay component(s) measured or calculated from the ATG_CIS assay. It is designed to make measurements of mRNA induction, a form of inducible reporter, as detected with fluorescence intensity signals by Reverse transcription polymerase chain reaction (RT-PCR) and Capillary electrophoresis technology.Data from the assay component ATG_PXRE_CIS was analyzed into 1 assay endpoint. This assay endpoint, ATG_PXRE_CIS, was analyzed with bidirectional fitting relative to DMSO as the negative control and baseline of activity. Using a type of inducible reporter, measures of mRNA for gain or loss-of-signal activity can be used to understand the reporter gene at the transcription factor-level as they relate to the gene NR1I2. Furthermore, this assay endpoint can be referred to as a primary readout, because this assay has produced multiple assay endpoints where this one serves a reporter gene function. To generalize the intended target to other relatable targets, this assay endpoint is annotated to the nuclear receptor intended target family, where the subfamily is non-steroidal.
Human liver HepG2 cells are transiently transfected with multiple reporter transcription units (MRTUs) in 6-well plates using FuGene 6 reagent (Roche; 3 ml FuGene/1 mg DNA). The MRTU constructs are regulated by a cis-regulating element (promoter). […] A major difference between the CIS and TRANS system is that in CIS activities of endogenous TFs are measured, whereas the TRANS assay evaluates changes in activities of exogenous, chimeric NR-Gal4 proteins. […] At the end of 24 hour incubation, total RNA was isolated using TriZol reagent (Invitrogen). The isolated RNA is then reverse-transcribed using oligo(dT) primer and Mo-MLV reverse transcriptase (Invitrogen) with DNAse I (Ambion) treatment for 30 min. The one-tenth of the produced cDNA was amplified by PCR using Taq DNA polymerase (Invitrogen) and two reporter sequence-specific primers. The PCR products were fluorescently labeled by primer extension with 6-arboxyfluorescein (6-FAM) 5'-labeled reporter sequence-specific primer (2 min at 95 C, 20 s at 68 C and 10 min at 72 C) and these products were digested with 5U of HpaI (New England Biolabs) for 2h at 37 C. The fragments were purified using Qiaquick PCR columns (Qiagen), analyzed on an ABI 3130xL genetic analyzer (Applied Biosystems) with peak positions identified by using a set of X-rhodamine (ROX)-labeled MapMarker1000 molecular weight standards (BioVentures). The raw capillary electrophoresis data was processed using Attagraph software (Attagene).

SMILES | AC50 | outcome
OB(O)O | 81.3 µM (active) | 
COC(=O)c1ccc(I)cc1S(=O)(=O)NC(=O)Nc1nc(C)nc(OC)n1 | 50 µM (active) | 
c1ccc(Nc2ccccc2)cc1 | 64 µM (active) and 37.5 µM (active) | 
CC(C)(c1ccc(O)cc1)c1ccc(O)cc1 |  | inactive
Cc1nn(C)c(Oc2ccccc2)c1C=NOCc1ccc(C(=O)OC(C)(C)C)cc1 | 1.15 µM (active) | 
CC(=O)S[C@@H]1CC2=CC(=O)CC[C@]2(C)[C@H]2CC[C@@]3(C)[C@@H](CC[C@@]34CCC(=O)O4)[C@H]12 | 7.65 µM (active) [middle of 4 runs] | inactive
CCCOC(=O)NCCCN(C)C |  | inactive
CCCCOCCOCCOCc1cc2c(cc1CCC)OCO2 | 2.21 µM (active) | 
CCCOC(=O)c1ccc(C(=O)OCCC)nc1 |  | inactive
CCCCC(CC)COC(=O)c1ccccc1C(=O)O (stereo not given) | 24.6 µM (active) | 
COC(=O)c1ccc(CNS(C)(=O)=O)cc1S(=O)(=O)NC(=O)Nc1nc(OC)cc(OC)n1 |  | inactive
CCOC(=O)[C@H](C)Oc1ccc(Oc2nc3ccc(Cl)cc3o2)cc1 |  | inactive
Oc1ccc(C(c2ccc(O)cc2)C(Cl)(Cl)Cl)cc1 | 0.498 µM (active) | 
O=C(Nc1ccc([N+](=O)[O-])cc1Cl)c1cc(Cl)ccc1O | 0.426 µM (active) | 
CCOC(=O)C(C)Oc1ccc(Oc2nc3ccc(Cl)cc3o2)cc1 (stereo not given) |  | inactive
CCCCCOC(=O)COc1cc(N2C(=O)C3=C(CCCC3)C2=O)c(F)cc1Cl | 10.2 µM (active) | 
O=C(O)c1ccccc1 |  | inactive
CCOC(=O)COc1cc(-n2ncc(C(F)(F)F)c(C)c2=O)c(F)cc1Cl | 28.5 µM (active) | 
N#CSCSc1nc2ccccc2s1 | 3.49 µM (active) | inactive

SMILES | AC50 | outcome
CCSC(=O)N(CC(C)C)CC(C)C |  | inactive
CC(=O)[C@H]1CC[C@H]2[C@@H]3CCC4=CC(=O)CC[C@]4(C)[C@H]3CC[C@]12C | 4.83 µM (active) [middle of 4 runs] | 
CCN(CC)C(=O)c1cccc(C)c1 | 40.2 µM (active) | inactive
CCCCOC(=O)[C@@H](C)Oc1ccc(Oc2ccc(C(F)(F)F)cn2)cc1 | 50 µM (active) | 
COC(=O)CSc1cc(N=c2sc(=O)n3n2CCCC3)c(F)cc1Cl | 9.92 µM (active) | 
CCCN(CCC)C(=O)SCC |  | inactive
COc1nc(C)nc(NC(=O)NS(=O)(=O)c2ccccc2OCCCl)n1 | 34.2 µM (active) and 5.58 µM (active) | 
CCCCC(CC)CN1C(=O)C2C3C=CC(C3)C2C1=O (stereo not given) | 3.79 µM (active) | 
C=CCOC(Cn1ccnc1)c1ccc(Cl)cc1Cl (stereo not given) | 4.84 µM (active) | 
COC(=O)c1ccccc1S(=O)(=O)NC(=O)Nc1nc(OC(F)F)cc(OC(F)F)n1 | 33.2 µM (active) | 
C[C@]12C[C@H](O)[C@H]3[C@@H](CCC4=CC(=O)CC[C@@]43C)[C@@H]1CC[C@@H]2C(=O)CO | 32.7 µM (active) [middle of 4 runs] | 
CCCCCCC(C)OC(=O)COc1nc(F)c(Cl)c(N)c1Cl (stereo not given) |  | inactive
CCCCOC(=O)C(C)Oc1ccc(Oc2ccc(C(F)(F)F)cn2)cc1 (stereo not given) | 56.4 µM (active) | 
CN(C)C(=O)Nc1ccc(Cl)c(Cl)c1 | 11.4 µM (active) and 25.4 µM (active) | 
COC(=O)c1c(Cl)nn(C)c1S(=O)(=O)NC(=O)Nc1nc(OC)cc(OC)n1 |  | inactive
C#C[C@]1(O)CC[C@H]2[C@@H]3CCC4=CC(=O)CC[C@@H]4[C@H]3CC[C@@]21CC | 5.07 µM (active) [middle of 5 runs] | 
O=C(c1ccccc1)C1CCCCC1 | 26.9 µM (active) [middle of 4 runs] | 
CSC(=O)c1cccc2nnsc12 | 49.4 µM (active) | 
